Compound activity deposited in PubChem by National Center for Advancing Translational Sciences (NCATS).
GCN5L2 inh = blocks human GCN5L2 histone acetyltransferase; Potency, µM (series often up to 58.9 µM), without a hit: top-dose activity change, negative = inhibition, most hits filed as inhibitors; Q92830; GCN5L2 HAT assay, ThioGlo1 CoA-SH fluorescence; 390,000 compounds, 0.21% hits
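GCN5L2 (20 nM) in 50mM HEPES pH 7.5, 0.1mM EDTA, 0.01% Tween-20 preincubated 15 min with compounds at room temperature. Reaction started with H3(1-25) 75uM, acetyl-CoA 70uM, ThioGlo1 50uM; CoA-thiol fluorescence (Ex340/Em540) read at 0 and 20 min.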
L3MBTL1 block = L3MBTL1 (human) inhibition. AlphaScreen L3MBTL1–H3K9me1 peptide binding. 230,000 compounds, 0.66% hits. Potency, µM (highest dose often 57.1 µM), without a hit: at the top dose activity, negative = inhibition, hits mostly inhibitors. Q9Y468. AID 485360; note: nearly all actives have a fitted effect of over 60% in size
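First, the protein-peptide complex forms for 30 min at room temperature (L3MBTL1 50 nM, biotinylated H3K9me1 peptide 75 nM). Next, compounds are pin-transferred and incubated 30 min. Finally, AlphaScreen beads are added and read after 30 min.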
BLM inh = blocks DNA unwinding by human BLM helicase; P54132; recombinant BLM DNA unwinding, fluorescence dequenching; Potency, µM (series often up to 56.1 µM), without a hit: at the highest dose activity change, negative = inhibition, actives largely listed as inhibitors; 350,000 compounds, 0.2% hits;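 note: plate controls were vehicle for no effect and no enzyme for full effect; nearly all actives have a fitted effect of over 35% in size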
Target sequence (P54132 whole entry, looked up): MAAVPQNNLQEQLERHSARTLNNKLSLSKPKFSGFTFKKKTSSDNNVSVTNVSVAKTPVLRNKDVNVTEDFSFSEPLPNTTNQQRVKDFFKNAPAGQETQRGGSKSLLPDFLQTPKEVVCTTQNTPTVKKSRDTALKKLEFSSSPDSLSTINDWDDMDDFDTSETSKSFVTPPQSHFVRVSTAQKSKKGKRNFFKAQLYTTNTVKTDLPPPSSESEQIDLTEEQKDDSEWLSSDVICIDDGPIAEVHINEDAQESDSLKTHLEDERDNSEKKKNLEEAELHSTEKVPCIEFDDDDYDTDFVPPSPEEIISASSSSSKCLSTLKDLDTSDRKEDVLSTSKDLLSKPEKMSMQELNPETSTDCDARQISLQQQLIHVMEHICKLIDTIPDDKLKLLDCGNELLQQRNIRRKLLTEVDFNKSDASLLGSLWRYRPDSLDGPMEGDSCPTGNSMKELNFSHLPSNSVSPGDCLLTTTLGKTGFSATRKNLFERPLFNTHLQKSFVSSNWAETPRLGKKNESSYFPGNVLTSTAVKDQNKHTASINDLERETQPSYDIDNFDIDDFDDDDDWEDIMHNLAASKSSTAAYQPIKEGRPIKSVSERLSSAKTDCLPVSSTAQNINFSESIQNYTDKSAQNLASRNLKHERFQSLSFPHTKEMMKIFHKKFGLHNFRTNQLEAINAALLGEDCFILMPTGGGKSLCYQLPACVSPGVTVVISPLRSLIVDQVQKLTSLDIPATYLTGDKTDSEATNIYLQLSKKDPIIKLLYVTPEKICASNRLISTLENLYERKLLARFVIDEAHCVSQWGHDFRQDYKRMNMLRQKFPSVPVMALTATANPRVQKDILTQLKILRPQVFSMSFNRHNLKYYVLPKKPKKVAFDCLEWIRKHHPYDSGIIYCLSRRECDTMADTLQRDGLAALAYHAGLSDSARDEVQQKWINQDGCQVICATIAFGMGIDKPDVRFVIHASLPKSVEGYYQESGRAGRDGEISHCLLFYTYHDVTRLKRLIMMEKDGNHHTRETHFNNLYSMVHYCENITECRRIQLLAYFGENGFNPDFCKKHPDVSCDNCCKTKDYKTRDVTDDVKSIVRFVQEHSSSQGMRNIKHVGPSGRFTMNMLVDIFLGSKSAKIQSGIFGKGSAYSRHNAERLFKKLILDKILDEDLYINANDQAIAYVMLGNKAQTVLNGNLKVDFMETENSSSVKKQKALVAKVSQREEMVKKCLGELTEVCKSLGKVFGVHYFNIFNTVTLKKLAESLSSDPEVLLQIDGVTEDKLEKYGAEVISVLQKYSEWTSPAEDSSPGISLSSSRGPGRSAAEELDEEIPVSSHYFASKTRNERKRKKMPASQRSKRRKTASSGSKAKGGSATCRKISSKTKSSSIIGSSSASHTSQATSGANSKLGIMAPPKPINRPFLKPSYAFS
JMJD2E inh = JMJD2E (human) inhibition. B2RXH2. JMJD2E catalytic domain, FDH-coupled NADH fluorescence (FDH is formaldehyde dehydrogenase). Potency, µM (highest dose often 57.1 µM), for inactives: at the highest dose activity change, negative = inhibition, actives largely listed as inhibitors. 230,000 compounds, 1.6% hits. AID 2147; active = well fitted inhibition curve with a large enough effect, not every such curve was filed as active; inconclusive = small, poorly fitted or top-dose-only effect, or another doubt; inactive = no such curve, though single readings can be large or run the other way;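 note: 0% = wells with enzyme and -100% = buffer wells without enzyme; nearly all actives have a fitted effect of over 50% in size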
RECQ1 inh = blocks DNA unwinding by human RECQ1 | RECQ1 DNA unwinding, red fluorescence kinetic read | Potency, µM (top dose mostly 57.3 µM), without a hit: top-dose activity, negative = inhibition, usual class: inhibitors | 240,000 compounds, 0.54% hits | AID 2549;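 note: plate controls were vehicle for no effect and no enzyme for full effect; nearly all actives have a fitted effect of over 30% in size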
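50 nM RECQ1T1 preincubated 15 min with compound in Tris pH 8.0 buffer with MgCl2, DTT, Tween-20 and 2.5 ug/ml poly(dI-dC); started with 200 nM TAMRA/BHQ-2 forked duplex and 2 mM ATP. Unwinding read as fluorescence (525/598 nm), two reads 2 h apart.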
APE1 inh-1 = blocks human APE1 abasic DNA cleavage; recombinant APE1, TAMRA/BHQ-2 abasic DNA cleavage fluorescence; Potency, µM (titrated, usually from 65.8 µM), inactives show top-dose activity change, negative = inhibition, most hits filed as inhibitors; 350,000 compounds, 0.35% hits; AID 2517;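 note: plate controls were vehicle for no effect and reference inhibitor for full effect; nearly all actives have a fitted effect of over 55% in size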
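Substrate: short duplex with […] THF abasic site, 5'-TAMRA and 3'-BHQ-2, 50 nM final. APE1 at 0.75 nM, preincubated 15 min RT with compound. Fluorescence increase from first to third read measured activity.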
DNA dye displace = DNA dye displacement counter-screen activity; shares compounds with APE1 inh-1; DNA fluorescent dye displacement counterscreen, fluorescence; Potency, µM (highest dose often 28.5 µM), for inactives: top-dose activity change, negative = inhibition, usual class: inhibitors; 480 compounds, 7% hits;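 note: loss of thiazole orange fluorescence as the dye is displaced from duplex DNA; 0% = ThO with dsDNA and no compound and -100% = ThO without dsDNA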
EndoIV counter = counter-screen for APE1 inhibitors: inhibitors of E. coli endonuclease IV | shares compounds with APE1 inh-1 | Potency, µM (titrated, usually from 27.1 µM), for the others: top-dose activity change, negative = inhibition, most hits filed as inhibitors | 560 compounds, 4% hits | AID 2565 | E. coli Endo IV, fluorogenic AP-site DNA cleavage;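 note: plate controls were uninhibited enzyme wells for no effect and no enzyme buffer wells for full effect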
APE1 inh-2 = APE1 (human) endonuclease inhibition, confirmation; shares compounds with APE1 inh-1; purified APE1, fluorogenic abasic-site DNA cleavage; 750 compounds, 44% hits; Potency, µM (highest dose often 57.1 µM), for the others: at the highest dose activity change, negative = inhibition, most hits filed as inhibitors; AID 2572; note: nearly all actives have a fitted effect of over 30% in size
APE1 FP = compounds that displace a DNA probe from human APE1; shares compounds with APE1 inh-1; APE1 binding to TAMRA-labelled double-stranded DNA, fluorescence polarization displacement; Potency, µM (series often up to 28.5 µM), for inactives: at the top dose activity, negative = inhibition, actives largely listed as inhibitors; 480 compounds, 7% hits; AID 2573
Numbers without * were called inactive; i = inactive; ? = inconclusive; · = no result shown; ! = a repeat was not active; [ ] = dose if it differs, or a comment. Many of the other results were omitted from the sample, so hits are more common in it than they were. Unless noted, calls come from the whole dose curve; as a rule, active = well fitted curve in the direction sought with a large enough effect; inconclusive = small, poorly fitted or top-dose-only effect, or another doubt; inactive = no such curve, though single readings can be large; an effect the other way counts as inactive or inconclusive. Unless noted, % is set by controls: 0 for no effect and ±100 for the full control effect; potency is the fitted concentration of half-maximal effect.

SMILES	GCN5L2 inh	L3MBTL1 block	BLM inh	JMJD2E inh	RECQ1 inh	APE1 inh-1	DNA dye displace	EndoIV counter	APE1 inh-2	APE1 FP
COc1ccc(-c2cn3cccnc3n2)cc1NC(=O)c1ccc(Br)o1	18.5%	4.0%	-1.3%	?	?	-5.5%	·	·	-25.0%	·
Cc1nc(-c2ccc(O)c(O)c2)cs1	-6.6%[0.501 µM]	·	0.5%	15.8µM*	?	3.16µM*	0.7%	183.4%	-8.0%[24.4 µM]	-3.4%
O=C1CC2(CCN(C(=O)c3ccc(F)c(F)c3)CC2)Oc2ccccc21	0.8%	7.0%	·	·	·	41.9%	·	·	·	·
CC1(C)Oc2cc(N)c([N+](=O)[O-])cc2O1	-7.4%	-24.9%	3.5%	0.4%	-5.1%	31.6µM*	-7.5%	-0.3%	-8.3%[24.4 µM]	2.2%
Cc1c(F)cccc1Cn1cnc2c(cnn2C(C)(C)C)c1=O	·	·	·	·	·	-7.7%	·	·	·	·
COc1ccc(N2Cc3cccc(C(=O)Nc4cc(C)cc(C)c4)c3C2=O)cc1	-26.1%	·	-15.9%	·	·	·	·	·	·	·
CCn1cc(C(=O)NCCCOC(C)C)c(=O)c2cc(S(=O)(=O)N3CCc4ccccc4C3)ccc21	-4.4%	·	-3.3%	·	·	·	·	·	·	·
CCOc1cccc(C(=O)Nc2ccc3oc(-c4ccncc4)nc3c2)c1	-4.4%	·	-8.8%	·	·	·	·	·	·	·
COc1ccc2c(c1)c(=O)oc1cc(OCC(=O)NC3CCCCC3)ccc12	-16.5%	?	-14.1%	?	-13.4%	11.2µM*	-10.6%	-2.1%	5.62µM*	-29.5%
CC(C)(C)n1ncc2c(=O)n(Cc3ccc(Cl)c(SC(F)(F)F)c3)cnc21	·	·	·	·	·	15.4%	·	·	·	·
CCCCCCC/C=C\CCCCCCCCC(=O)O	8.91µM*	·	·	-0.4%	?	0.3%	·	-22.3%[57.1 µM]	-66.9%	·
CCN(CC)c1ccc(-c2nnc(SCC(=O)Nc3ccccc3C#N)n2-c2ccccc2)cc1	-4.1%	-15.3%	-12.3%	?	-19.6%	?	4.1%	?	?	9.1%
COc1cccc(-n2cc(C(=O)NCc3ccc(C)cc3)c3ccccc3c2=O)c1	-4.3%	·	-2.3%	·	·	·	·	·	·	·
O=C(Nc1cc(C(=O)Nc2ccc(S(=O)(=O)O)cc2S(=O)(=O)O)cc(C(=O)Nc2ccc(S(=O)(=O)O)cc2S(=O)(=O)O)c1)Nc1cc(C(=O)Nc2ccc(S(=O)(=O)O)cc2S(=O)(=O)O)cc(C(=O)Nc2ccc(S(=O)(=O)O)cc2S(=O)(=O)O)c1	-20.3%	·	?	?	-0.7%	7.94µM*	·	?	2.51µM*	·
Cn1c(=O)c(NCCc2ccccc2)c2c3c(cccc31)C(=O)c1ccccc1-2	-29.0%	·	?	-7.1%	10µM*	31.6µM*	i	?	?	0.794µM*
COc1ccc(CNC(=O)C2=C(C)C(=O)OC23CCN(C(C)=O)CC3)cc1	-4.8%	·	0.3%	·	·	·	·	·	·	·
O=C1c2ccccc2C(=O)N1CCSc1n[nH]c(=S)s1	?	·	-3.6%	?	-23.7%	-0.2%	·	·	·	·
Cc1ccccc1NC(=O)CSc1nnc(-c2ccco2)c(-c2ccco2)n1	?	-90.0%	0.8%	?	i	4.47µM*	-23.7%	14.7%	15.8µM*	-8.3%
O=C(/C=C/c1ccccc1)c1cc(Br)ccc(=O)c1O	-16.4%	·	-18.8%	12.6µM*	31.6µM*	?	?	-1.0%	?	?
CC(C)(C)NC(=O)c1cc(F)c(F)cc1Cl	-1.3%	·	-14.4%	5.5%	i	7.08µM*	-8.3%	3.6%	?	-6.4%
Cc1ccc(NC(=O)CN2C(=O)S/C(=C\c3cccn3-c3cccc(C(=O)O)c3)C2=O)c(C)c1	-14.0%	?	?	?	-25.7%	8.91µM*	207.0%	?	12.6µM*	15.8µM*
O=C(O)/C=C/c1ccc(O)c(O)c1	0.6%	?	-10.5%	0.562µM*!	-6.4%	?	-2.7%[57.1 µM]	203.9%[57.1 µM]	?	5.2%[57.1 µM]
Clc1ccc(N2N=C(c3cccs3)CC2c2ccco2)cc1 (centres undefined)	-25.5%	134.5%	-10.8%	?	-18.5%	11.7%	·	·	-31.1%	·
CN=c1scc(C)n1/N=C/c1ccc(O)c(O)c1O	?	·	?	7.94µM*	10µM*	7.08µM*	?	92.9%	14.1µM*	7.8%
N#CC(C#N)=CNc1cccnc1	-0.1%	7.8%	-1.4%	2.8%	-2.3%	1.0%	·	·	·	·
SMILES	GCN5L2 inh	L3MBTL1 block	BLM inh	JMJD2E inh	RECQ1 inh	APE1 inh-1	DNA dye displace	EndoIV counter	APE1 inh-2	APE1 FP
CC1=CCC2C(=O)N(c3nc4ccccc4n3C)C(=O)C2C1 (centres undefined)	·	·	3.3%	1.9%	-11.6%	?	·	·	39.8µM*	·
CC(C)CCn1c(O)c(N=Nc2ccccn2)c2ccccc21	-6.3%	-6.0%	-1.9%	-16.7%	-4.0%	0.6%	·	·	·	·
O=C1C(=Cc2ccco2)C(=O)c2ccccc21	-4.2%	?	-1.0%	-23.5%	-29.8%	?	·	·	·	·
CCN(CC)c1ccc(/C=N/NC(=O)c2ccco2)cc1	-2.7%	-0.3%	-1.8%	?	i	-7.4%	·	·	·	·
COc1cc(OC)c2c(c1O)OC(c1ccccc1)CC2=O (centres undefined)	-4.5%	?	-17.8%	-28.0%	12.6µM*	7.94µM*	7.5%	?	?	12.6µM*
COc1ccc(C(=O)CSc2nnc(-c3ccco3)c(-c3ccco3)n2)cc1	-26.9%	?	?	?	-26.4%	17.8µM*	?	1.2%	?	?
O=C(O)c1ccccc1NS(=O)(=O)c1ccc(NN=Cc2ccccc2F)c([N+](=O)[O-])c1	?	-21.2%	·	·	·	?	·	·	·	·
COc1ccc(C(=O)CSc2nnc(-c3ccco3)n2C)cc1	0.2%	0.1%	3.0%	2.9%	i	-1.6%	·	·	·	·
O=C(N[C@H]1C/C=C\C[C@@H](CC(=O)N(CCO)Cc2ccccc2)C(=O)N2CCC[C@H]2COC1=O)OCC1c2ccccc2-c2ccccc21	-1.9%	3.1%	·	·	·	-9.8%	·	·	·	·
NS(=O)(=O)c1ccc(NC2=CC(=O)C(=O)c3ccccc32)cc1	-0.9%	?	?	·	·	-23.4%	·	·	·	·
